TDP1 block = inhibitors of human tyrosyl-DNA phosphodiesterase TDP1; recombinant TDP1, AlphaScreen DNA substrate cleavage; AID 485290; 350,000 compounds, 0.28% hits; Q9NUW8; Potency, µM (doses to about 130 µM), for the others: at the highest dose activity change, negative = inhibition, hits mostly inhibitors; further: potency means the concentration at half of the fitted maximal effect; nearly all actives have a fitted effect of over 40% in size
Target sequence (Q9NUW8 whole entry, looked up): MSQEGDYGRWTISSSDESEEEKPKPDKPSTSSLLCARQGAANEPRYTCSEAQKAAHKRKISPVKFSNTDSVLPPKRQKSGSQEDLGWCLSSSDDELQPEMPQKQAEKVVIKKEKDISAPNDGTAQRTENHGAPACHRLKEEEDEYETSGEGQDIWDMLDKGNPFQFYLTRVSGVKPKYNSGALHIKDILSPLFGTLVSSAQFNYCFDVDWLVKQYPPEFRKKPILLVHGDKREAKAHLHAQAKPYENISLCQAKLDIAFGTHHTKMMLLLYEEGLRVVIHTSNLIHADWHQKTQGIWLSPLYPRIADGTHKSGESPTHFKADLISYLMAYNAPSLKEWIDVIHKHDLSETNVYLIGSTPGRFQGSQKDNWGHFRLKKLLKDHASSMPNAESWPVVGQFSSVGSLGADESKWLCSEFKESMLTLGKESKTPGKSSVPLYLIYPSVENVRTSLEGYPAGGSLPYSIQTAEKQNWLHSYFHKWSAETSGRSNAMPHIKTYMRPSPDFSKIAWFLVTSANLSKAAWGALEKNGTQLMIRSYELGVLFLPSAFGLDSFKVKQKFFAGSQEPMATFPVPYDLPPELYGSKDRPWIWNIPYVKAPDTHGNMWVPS
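Here, a 5' biotin and 3' phosphotyrosine-FITC DNA oligonucleotide reports Tdp1 activity: intact substrate bridges AlphaScreen beads, while cleavage leaves a 3' phosphate and drops signal. All incubations at room temperature.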
IL-1B inflam inh = blocks inflammasome-driven IL-1 beta release. activity change, % at 57.5 µM. 360,000 compounds, 4.7% hits. THP-1 LPS/ATP IL-1B secretion, AlphaLISA, 16 h; stronger effect = lower value; in the data active means activity change below about -50%; inconclusive means mostly about -30% to -49%
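Secreted IL-1B measured by AlphaLISA bead assay after 16 h compound exposure of THP-1 cells; compounds (final up to 57.5 uM) added 1 h before LPS (250 ng/mL) and ATP (1.25 mM) stimulation; lower signal means less secretion.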
DT40 TDP1 no CPT = qHTS for Inhibitors of human tyrosyl-DNA phosphodiesterase 1 (TDP1): qHTS in cells in absence of CPT. DT40 Tdp1-/- hTDP1 cells, no CPT, ATP luminescence, 48 h. Potency, µM (top dose mostly 46.2 µM), for the others: at the highest dose activity change, negative = growth inhibition, most hits filed as inhibitors. 420,000 compounds, 15% hits. AID 686978, 2013; further: potency means the concentration at half of the fitted maximal effect; nearly all actives have a fitted effect of over 55% in size
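Seeded 400 DT40-hTDP1 cells/well (vehicle DMSO, no 20 nM CPT); pinned compounds; ≥48 hr at 37 °C; CellTiter-Glo luminescence as viability measure.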
Six1-Eya2 blk = blocks human Six1 binding to Eya2 | AlphaScreen GST-Six1/His-Eya2 binding, biochemical; stronger effect = lower value | 360,000 compounds, 0.56% hits | Q15475+O00167 | activity change, % (no concentration beside the values); in the data active means activity change below about -65%; inconclusive means mostly about -30% to -63%
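Homogeneous AlphaScreen proximity assay pairing GST-Six1 with His-tagged Eya2 (added as 5X mix: 250 nM and 500 nM) in 50 mM Tris pH 8.0, 300 mM NaCl, 1 mM TCEP. Glutathione donor and nickel acceptor beads; 1 h, 37 °C, dark.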
CtBP-E1A inh = CtBP/E1A binding inhibition. activity change, % (no concentration beside the values). AID 651724. AlphaScreen GST-E1A/His-CtBP binding, 1536-well; stronger effect = lower value. 340,000 compounds, 0.49% hits; in the data active means activity change below about -65%; inconclusive means mostly about -30% to -63%
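AlphaScreen with 125 nM GST-E1A and 125 nM His-CtBP (5X stocks) in Tris pH 8.0, 300 mM NaCl, BSA, Tween 20, TCEP. Compounds preincubated 2 h at 37 deg C, then glutathione donor/nickel acceptor beads added for 1 h at 37 deg C in dark.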
TDP1 cell CPT = DT40-hTDP1 cell growth loss with CPT; 420,000 compounds, 12% hits; Potency, µM (titrated, usually from 46.2 µM), inactives show top-dose activity change, negative = growth inhibition, most hits filed as inhibitors; AID 686979; chicken DT40 Tdp1-/-;hTDP1 cells + 20 nM CPT, ATP luminescence, 48 h; further: potency means the concentration at half of the fitted maximal effect; nearly all actives have a fitted effect of over 55% in size
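Chicken DT40 Tdp1-/- cells stably complemented with human TDP1 were seeded at 400 cells/well in medium containing 20 nM camptothecin, exposed to pin-transferred compounds, and grown at 37 °C for at least 48 hr. Viability was read as ATP luminescence.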
* hit, by the source's call; u = inconclusive; x = no result given; [ ] = dose if it differs, or a comment. Hits are enriched below; roughly 18% of the tested compounds scored in any of these assays. Unless noted, the call rests on the fitted dose curve; in most records, active means well fitted curve in the direction sought with a large enough effect; inconclusive means small, poorly fitted or top-dose-only effect, or another doubt; inactive means no such curve, though single readings can be large; an effect the other way counts as inactive or inconclusive. On the % scale 0 is the no-effect control and ±100 the full control effect.

SMILES | TDP1 block | IL-1B inflam inh | DT40 TDP1 no CPT | Six1-Eya2 blk | CtBP-E1A inh | TDP1 cell CPT
Cc1c(CNC(=O)c2cnn3c2NC(c2ccccc2)CC3C(F)(F)F)cnn1C (centres undefined) | 4% | -10 | -12% | 0 | 8 | -20%
O=C(Nc1ccc(C(F)(F)F)cc1)c1cccnc1N1CCOCC1 | 2% | 44 | u | 3 | 11 | -19%
O=C(N/N=C/C1CC=CCC1)c1cc2ccccc2cc1O (centres undefined) | 9% | 76 | -16% | -6 | 3 | 10%
CCOC(=O)c1ccc(NC(=O)CC2C(=O)N(c3ccc(F)cc3)C(=O)N2Cc2ccc3c(c2)OCO3)cc1 (centres undefined) | 6% | x | u | x | x | u
CCCn1c2ccccc2c2cnn(CC(=O)NCCc3ccc(OC)cc3OC)c(=O)c21 | 7% | x | u | x | x | u
CCC(=O)N1CCc2cc(Br)cc(S(=O)(=O)N3CCCCC3CC)c21 (centres undefined) | 3% | 17 | 21µM* | -13 | -1 | u
Cc1ccccc1Oc1cc(-n2ncc(Cl)c(Cl)c2=O)ncn1 | 6% | -106* | 0.41µM* | -18 | 2 | 0.65µM*
O=C(C[N+]12CCCc3cccc(c31)CCC2)c1ccc2ccccc2c1 | x | x | 7.1µM* | x | x | 5µM*
O=C(NN(c1ccccc1)c1ccccc1)c1ccc([N+](=O)[O-])o1 | 9% | -93* | u | -7 | 2 | u
CCOC(=O)Cc1csc(NC(=O)Nc2ccc(Cl)cc2)n1 | 4% | -12 | 16µM* | -17 | 2 | 21µM*
O=C(COc1ncnc2ccc(Br)cc12)NC1CCCC1 | 0% | 19 | 18% | 1 | -24 | -15%
CC(C)Oc1ccc(CNC(=O)C2CCN(C(=O)N3CC(C)Oc4ccccc43)CC2)cc1 (centres undefined) | -3% | x | u | x | x | u
O=C(COc1ccccc1-c1ccccc1)N/N=C/c1ccccn1 | 7% | 55 | 23µM* | 11 | x | 23µM*
Cn1nnnc1SCC(=O)N(C1CCCCC1)C1CCCCC1 | 1% | -10 | 18µM* | -7 | -2 | 16µM*
CC(=O)N1CCCc2cc(S(=O)(=O)N(C)CC(=O)Nc3ccc(C(C)C)cc3)ccc21 | -3% | x | 23µM* | x | x | 18µM*
S=C(NCc1ccncc1)Nc1cccc(Cl)c1 | 5% | -2 | -15% | 8 | 8 | -8%
C[C@@H]1C[C@H]2[C@@H]3C[C@H](F)C4=CC(=O)C(Cl)=C[C@]4(C)[C@@]3(F)[C@@H](O)C[C@]2(C)[C@@]1(O)C(=O)CO | 9% | x | 17µM* | x | x | u
CC1CCN(c2nc3ccc(C(=O)NCCCN4CCCCC4)cc3s2)CC1 | x | -20 | 23µM* | -6 | -2 | u
CC(C)OC(=O)c1c(NC(=O)c2cnn3c2NC(c2ccccc2)CC3C(F)(F)F)sc2c1CCCC2 (centres undefined) | 4% | 1 | u | 2 | 7 | u
Cc1cccc(-n2nc3c(c2NC(=O)C2CC2)CS(=O)(=O)C3)c1C | 0% | 9 | 0% | 4 | x | 2%
O=c1c(CCc2ccccc2)nc2cncnc2n1Cc1ccccc1Cl | x | x | -6% | x | x | -15%
CCCN1C2CCCC1CC(NC(=O)Nc1cccc(C(C)=O)c1)C2 (centres undefined) | 2% | 21 | 2% | 6 | -4 | -14%
Cc1ccc(S(=O)(=O)Nc2cccc(C(=O)NCC(c3ccccc3)N(C)C)c2)cc1F (centres undefined) | -3% | u | u | 0 | -13 | -15%
COC(=O)CSC1=C(C#N)C(c2cccc(F)c2)CC(=O)N1 (centres undefined) | 3% | 53 | 23µM* | 6 | -4 | u
COc1ccc(C(C(=O)NCc2ccc(F)cc2)N(Cc2cccnc2)C(=O)c2snc(C(N)=O)c2N)cc1 (centres undefined) | x | -23 | u | 4 | 3 | u
SMILES | TDP1 block | IL-1B inflam inh | DT40 TDP1 no CPT | Six1-Eya2 blk | CtBP-E1A inh | TDP1 cell CPT
CCCCC1=CC2=C(c3ccco3)C(=O)C(C)(OC(=O)c3ccc(OC)cc3)C(=O)C2=CN1Cc1ccccc1 (centres undefined) | 6%[12.3 µM] | 3 | 4.6µM* | 1 | 0 | 5.2µM*
C[C@@H](CN1CCC[C@H]1CN1C(N)=NC[C@@H]1Cc1ccccc1)N1C[C@@H](Cc2ccccc2)N(CCc2ccc(Cl)c(Cl)c2)C1=N | 1% | -66* | u | -1 | -4 | u
CNC(=O)c1nn(-c2ccc(Cl)cc2)ccc1=O | 3% | 0 | -1% | 5 | 4 | 0%
CCN(Cc1ccc(NC(C)=O)cc1)CC1CCCN(CCc2cccc(OC)c2)C1 (centres undefined) | x | -11 | 21µM* | 15 | x | u
O=C(CNC1=NCCC1)c1ccc2c(c1)OCCO2 | 0% | 9 | 18µM* | 14 | 8 | u
CC12CC3CC(C)(C1)CC(C(=O)NC1=NCCS1)(C3)C2 | 2% | 0 | -23% | 21 | 5 | -2%
COC(=O)[C@]12CCCCC=C1N(CCC1=CCCCC1)C(=O)[C@H](CC(=O)N1CCCC1)C2 | x | -3 | 16µM* | -6 | 3 | u
CCc1ccc(OCC(=O)N/N=C(\C)c2ccccc2OC(F)F)cc1 | 2% | -11 | 16µM* | -11 | 12 | 16µM*
O=C(COc1ccccc1-c1ccccc1)N/N=C/c1cccnc1 | -1% | 75 | 13µM* | -4 | 2 | 15µM*
O=C(NCc1ccc(N2CCCC2=O)cc1)c1cccc(Cl)c1 | 5% | 42 | -1% | 5 | -1 | 1%
CCS(=O)(=O)c1nc(S(=O)(=O)c2ccc(C)cc2)c(N2CCOCC2)s1 | 2% | -29 | 22% | 5 | 3 | -8%
O=Cc1nccc2ccccc12 | x | -7 | 6.5µM* | -7 | 8 | 9.2µM*
CS(=O)(=O)c1nc(S(=O)(=O)c2ccc(Cl)cc2)c(N2CCCCC2)s1 | 3% | -63* | -22% | 7 | 4 | u
COc1cccc(NC(=O)Cn2c(=O)n(-c3ccccc3)c(=O)c3sccc32)c1 | 6% | -4 | 13µM* | -2 | x | u
COc1cccc(C(CC(=O)O)NS(=O)(=O)c2ccc3c(c2)N(C(C)=O)CC(C)O3)c1 (centres undefined) | 1% | -12 | 22% | 11 | -1 | -1%
O=C(Nc1ccccc1)C1C2CCCCC21 (centres undefined) | x | -9 | -24% | 21 | 8 | -25%
COC(=O)c1ccc(C2C(C#N)=C(N)Oc3cc(O)ccc32)cc1 (centres undefined) | 7% | 0 | -14% | 1 | 3 | -8%
CCOc1ccc(-n2c(C)nc3c(cnn3-c3ccc(Cl)cc3)c2=O)cc1 | 5% | 24 | -21% | -3 | -4 | -12%
CCCN(CC(=O)Nc1ccc(F)c(F)c1F)C(=O)C1CC(=O)N(Cc2ccccc2)C1 (centres undefined) | x | 1 | -24% | -1 | 13 | -12%
CC1CCCC(NC(=O)C2CCC(CNc3c(N4CCCC4)c(=O)c3=O)CC2)C1C (centres undefined) | x | -1 | -10% | 6 | x | -24%
CCOC(=O)C1=CN(Cc2cccc(-c3ccc(Cl)nc3)c2)S(=O)(=O)N(C)C1C (centres undefined) | -2%[56.1 µM] | u | 21µM* | 4 | 10 | 23µM*
CNc1c(NS(=O)(=O)c2ccc(F)c(Cl)c2)c(=O)oc2ccccc12 | 8% | -2 | u | -6 | 0 | u

Source: PubChem (National Center for Advancing Translational Sciences (NCATS))
